{"source": "PubChem BioAssay AID1347423", "about": "(Functional Genomics Laboratory (NCATS/FGL), 2020)", "note": "In all, about 52,000 sequences went through this assay and about 210 (0.4%) were called active.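 The calls were made as follows: active = gene whose silencing raises cell survival under the drug, median off-target-corrected z-score across its silencing RNAs 2 or more; inactive = the rest.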 Many of the other results were omitted from the sample, so actives are more common in it than they were."}
{"test": "Resistance to Poly (ADP-Ribose) Polymerase inhibitor: Gene Identification via Genome-wide siRNA Screen", "settings": "mouse BRCA2 R2336H ES cells, olaparib, CellTiter-Glo viability; active compounds read high", "method_in_brief": "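Mouse BRCA2 R2336H ES cells were reverse-transfected with siRNA (20 nM final), treated at 48 h with 500 nM olaparib, and read by CellTiter-Glo after 72 h. Scores: MAD-based z per siRNA, median per gene, seed off-target correction.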"}
{"sequence": "CACUCAGCUCAAUGACCUGTT against Ifna14", "z-score": "-0.514 (inactive)"}
{"sequence": "GGAGGAUACCUUCUUCUACTT against Mta3", "z-score": "0.46 (inactive)"}
{"sequence": "GGGAAAUGUGUGUUAUCUGTT against Rnf126", "z-score": "1.17 (inactive)"}
{"sequence": "GGAGUAAUCAUGCUGGAGCTT against 9930104L06Rik", "z-score": "0.406 (inactive)"}
{"sequence": "GGAGGAAAAAAAGUGAAGATT against Zfp339", "z-score": "0.689 (inactive)"}
{"sequence": "GCAUUGGCUGUACUACUAUTT against Psg18", "z-score": "-0.196 (inactive)"}
{"sequence": "GGACUUAUCGGUUAUCUUUTT against Nap1l2", "z-score": "0.654 (inactive)"}
{"sequence": "GGGACAGUCUUCAGUGACATT against 0610037L13Rik", "z-score": "-2.25 (inactive)"}
{"sequence": "GGAGACUCAGGAAAAAAUUTT against Olfr1424", "z-score": "0.238 (inactive)"}
{"sequence": "CCGUGGGACCAGAGUUAAATT against Gm253", "z-score": "1.99 (inactive)"}
{"sequence": "GGAUAAAUGGUUCUAGAAATT against 3110006P09Rik", "z-score": "-0.433 (active)"}
{"sequence": "GCUCAAACAGAUACACGGATT against Ap2a2", "z-score": "0.288 (inactive)"}
{"sequence": "CCUCGUUCAUACGACAGAATT against BC062951", "z-score": "-0.447 (inactive)"}
{"sequence": "GGAAAUACCCUGAUAGCCATT against 9430077C05Rik", "z-score": "-1.23 (inactive)"}
{"sequence": "GCUUCUAAGCCGAAGGCCATT against Hist1h1d", "z-score": "0.442 (inactive)"}
{"sequence": "GGCCUUGGGAAGGAAAGAGTT against Mospd1", "z-score": "-1.74 (inactive)"}
{"sequence": "GGGAAGUCACUGAAGCCUGTT against Akr7a5", "z-score": "-0.538 (inactive)"}
{"sequence": "GGCCUUGAGGCUAUUCAUGTT against Stk16", "z-score": "0.0229 (inactive)"}
{"sequence": "GGAAGCUGGUUCCUGUUUUTT against Bid3", "z-score": "2.66 (active)"}
{"sequence": "GGAGAGGAAUGGUGUGUUATT against 4931428D14Rik", "z-score": "-0.16 (inactive)"}
{"sequence": "GGCUGUACAGUCAUGCAAGTT against Adamts5", "z-score": "2.62 (active)"}
{"sequence": "GCAUUAUGACUCUAAUAGCTT against Olfr60", "z-score": "0.536 (inactive)"}
{"sequence": "GGAAUGUAUCCAGGACUUCTT against Brd4", "z-score": "-1.95 (inactive)"}
{"sequence": "CCUGCCUUUUCCUAAUGAATT against Ovca2", "z-score": "0.573 (inactive)"}
{"sequence": "GCACAGUGGAUGCAAUCAGTT against Btbd1", "z-score": "0.346 (inactive)"}
{"sequence": "GGAAUUGUACAAAUGACCUTT against Adam29", "z-score": "-0.0465 (active)"}
{"sequence": "GGCCCAUUUUGGUGUGCAUTT against Hyal3", "z-score": "-0.6 (inactive)"}
{"sequence": "CGCGGGAUGAAGGAUAUAATT against LOC432589", "z-score": "-2.23 (inactive)"}
{"sequence": "GGAUGGUCAUAAGGAUCAATT against Gpr128", "z-score": "2.66 (active)"}
{"sequence": "CCCAUGUUCGAUGGGAAAGTT against Adprt1", "z-score": "0.293 (active)"}
{"sequence": "GCCCUAGAUCAGGAGAUCATT against Rps17", "z-score": "-2.58 (inactive)"}
{"sequence": "GGUUCUUUAAUAGAACAUGTT against Tyrp1", "z-score": "-0.207 (inactive)"}
{"sequence": "CGAUAAACUGGAUACCACUTT against A430083B19Rik", "z-score": "-0.3 (inactive)"}
{"sequence": "GGGUAGACAGAAAGCCUUUTT against Olfr111", "z-score": "-0.573 (inactive)"}
{"sequence": "GGAAUGUGUUAUGGUGAUUTT against Mgl2", "z-score": "-0.346 (inactive)"}
{"sequence": "GCUAGGAAGAGAGUGAUCUTT against Alg1", "z-score": "-0.838 (inactive)"}
{"sequence": "GGAGCUAAGACAGUUUGGATT against BC022133", "z-score": "-1.16 (inactive)"}
{"sequence": "GGGAAAAUGCUUUGUUGGATT against Rqcd1", "z-score": "1.97 (active)"}
{"sequence": "GGAUGAUGAGAGAAACAAATT against Jak1", "z-score": "2.1 (active)"}
{"sequence": "GGAGUUCAUUCUGAAUCAGTT against Etohi2", "z-score": "-0.817 (inactive)"}
{"sequence": "GCCUUCAAAUGAAGGAAGGTT against Olfr699", "z-score": "-0.519 (inactive)"}
{"sequence": "GCUUCUAAUUGGAGAUUGCTT against Ngfrap1", "z-score": "1.44 (inactive)"}
{"sequence": "GGAAGACAUGAAAUUGUUCTT against Psma3", "z-score": "-2.92 (inactive)"}
{"sequence": "GGAACGAGACUCAUCUUCUTT against Cic", "z-score": "1.35 (active)"}
{"sequence": "GCUGUUUUAUCUCCAAUGGTT against Araf1", "z-score": "1.6 (active)"}
{"sequence": "CCUAAAACUCACCAUAGAGTT against Nfatc3", "z-score": "-0.0858 (inactive)"}
{"sequence": "GGAAGGAAGAAAAAAUAGUTT against Acat1", "z-score": "-0.146 (inactive)"}
{"sequence": "GCUGGUGUCAUUAGACAGUTT against Npc1l1", "z-score": "-0.302 (inactive)"}
{"sequence": "CCCUUCCAACAAUUAUACUTT against Tmem27", "z-score": "1.04 (inactive)"}
{"sequence": "GCUUUACCUGCUCAGAAGCTT against Olfr520", "z-score": "0.553 (inactive)"}
{"sequence": "GGACAUGACCAAAAGGCUGTT against 3110006P09Rik", "z-score": "2.27 (active)"}
{"sequence": "CGGUGAAAAACCUAUGUAUTT against 1700028P14Rik", "z-score": "0.894 (inactive)"}
{"sequence": "CCUUGAUGACGAAAACAUATT against Plekha2", "z-score": "0.756 (inactive)"}
{"sequence": "GCAUGAAAACACGUUUGGGTT against Hdac11", "z-score": "0.768 (inactive)"}
{"sequence": "GCAAUGCGACGUGCUCUAUTT against LOC330863", "z-score": "-0.895 (inactive)"}
{"sequence": "GGCCAAUGAUGAUAACAAATT against Catnd2", "z-score": "0.564 (inactive)"}
{"sequence": "GGAAGAGGUUGAGAUCCAATT against Pogk", "z-score": "0.561 (inactive)"}
{"sequence": "GCCAGUGCACUCCUCUUUUTT against Mmrp19", "z-score": "0.352 (inactive)"}
{"sequence": "CCUGAUAUAUGACUUUGGCTT against Ntf5", "z-score": "-0.0586 (inactive)"}
{"sequence": "GCAAGUAUUAAGUAUGACGTT against Vps13c", "z-score": "0.194 (inactive)"}
{"sequence": "GGACCUGUUUGAAGAAAAGTT against Gnai2", "z-score": "-0.66 (inactive)"}
{"sequence": "GGGCUAAAGUAUAUCCAUUTT against Mapk1", "z-score": "1.14 (active)"}
{"sequence": "CGUCUCAACAGAGUUGGAGTT against Hrmt1l1", "z-score": "0.151 (inactive)"}
{"sequence": "GGUAUCUUCAAGUACAUGATT against BC011426", "z-score": "0.138 (inactive)"}
{"sequence": "GGCUGUGAGAUAGAUCUAATT against E130112L23Rik", "z-score": "-0.595 (inactive)"}
{"sequence": "GGAGGUUUUGAUGGACUGUTT against 2610528H13Rik", "z-score": "-0.424 (inactive)"}
{"sequence": "GGACUGUCAGUACUGUCAATT against E030025L21Rik", "z-score": "-0.201 (inactive)"}
